The list is not random: actives were taken first. Their share in the collection is about 1.1%.
TrxR1 substrate = rat thioredoxin reductase 1 substrate activity; O89049; purified TrxR1 substrate turnover, NADPH consumption readout; Potency, µM (series often up to 114 µM); actives 0.01% (n = 390,000); AID 588456; further: nearly all actives have a fitted effect of over 50% in size
Target sequence (O89049 whole entry, looked up): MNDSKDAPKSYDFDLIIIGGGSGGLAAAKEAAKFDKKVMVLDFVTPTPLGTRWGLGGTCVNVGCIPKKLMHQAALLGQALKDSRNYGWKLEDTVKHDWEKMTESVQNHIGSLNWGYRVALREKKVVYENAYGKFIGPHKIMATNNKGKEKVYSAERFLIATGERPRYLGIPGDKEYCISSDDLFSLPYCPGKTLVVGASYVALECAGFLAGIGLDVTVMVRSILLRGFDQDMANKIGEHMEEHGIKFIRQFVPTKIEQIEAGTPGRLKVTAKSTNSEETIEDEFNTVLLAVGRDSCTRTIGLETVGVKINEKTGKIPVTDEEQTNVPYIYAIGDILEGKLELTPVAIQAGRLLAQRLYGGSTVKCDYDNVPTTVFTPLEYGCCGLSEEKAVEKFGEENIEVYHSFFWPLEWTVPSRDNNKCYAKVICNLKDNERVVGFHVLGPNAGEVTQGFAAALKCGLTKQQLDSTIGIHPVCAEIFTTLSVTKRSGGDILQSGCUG
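Rat TrxR1, dispensed at 90 nM, was prereduced with 400 uM NADPH (final) for 5 min at ~22 deg C, then incubated with compound 15 min before 400 uM selenite. A first-read NADPH fluorescence drop versus no-compound background flagged substrates.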
TrxR1 inh = inhibitors of rat thioredoxin reductase 1; O89049; recombinant rTrxR1, NADPH fluorescence consumption, selenite substrate; Potency, µM (titrated, usually from 114 µM), actives largely listed as inhibitors; actives 1% (n = 390,000); AID 588453; further: nearly all actives have a fitted effect of over 65% in size
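Rat TrxR1 (90 nM in the dispensed reagent) was pre-reduced with 400 uM NADPH for 5 min at room temperature, then incubated with compound for 15 min. After 400 uM selenite was added, NADPH fluorescence (Ex 340/Em 450 nm) was followed for 8 min.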
Eya2 inh = blocks the phosphatase activity of human Eya2; O00167; recombinant Eya2, OMFP fluorescence dephosphorylation (OMFP is methylfluorescein phosphate); Potency, µM (titrated, usually from 76.9 µM), usual class: inhibitors; actives 0.006% (n = 330,000); AID 488837
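Eya2 (0.2 uM) preincubated 10 min at ambient with compound, then OMFP substrate added at 50 uM; 10 min reaction in 50 mM HEPES pH 7.5, 50 mM NaCl, 5 uM MgCl2, 0.05% BSA, 1 mM DTT. Fluorescence read at Ex 485/Em 525 nm.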
mIDH1 inhibitor = human IDH1 R132H inhibition | IDH1-R132H enzyme, NADPH consumption, diaphorase/resazurin fluorescence | O75874 | AID 602179 | actives 0.093% (n = 390,000) | Potency, µM (doses to about 76.6 µM), actives largely listed as inhibitors; further: nearly all actives have a fitted effect of over 65% in size
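IDH1-R132H (0.5 ug/mL dispensed) in pH 7.5 Tris buffer was preincubated 30 min with compound, then given a substrate mix of 0.016 mM NADPH and 2 mM alpha-KG for 80 min at room temperature; remaining NADPH was read by diaphorase/resazurin fluorescence.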
RGS4 inh = inhibitors of human regulator of G protein signaling 4; actives 0.039% (n = 390,000); AID 504845; Transcreener GDP fluorescence polarization, RGS4-accelerated GTP hydrolysis; P49798; Potency, µM (series often up to 114 µM), actives largely listed as inhibitors; further: nearly all actives have a fitted effect of over 75% in size
Target sequence (P49798 whole entry, looked up): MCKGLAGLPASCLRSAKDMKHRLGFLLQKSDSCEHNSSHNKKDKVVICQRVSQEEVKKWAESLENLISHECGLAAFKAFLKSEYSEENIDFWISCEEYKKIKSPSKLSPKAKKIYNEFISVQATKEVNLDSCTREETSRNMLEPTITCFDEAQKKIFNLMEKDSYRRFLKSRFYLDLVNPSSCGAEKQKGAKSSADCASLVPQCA
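MLSMR compounds (23 nl, pin-transferred) preincubated 10 min at room temperature with a 500nM (2x) first reagent, then RGS4 at 900nM (2x) plus Transcreener GDP mix added; fluorescence polarization (620/688 nm) read before and after 90 min at 30 °C.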
Resorufin autofl = counter-screen for mutant IDH1 inhibitors: fluorescence interference; shares compounds with mIDH1 inhibitor; Resorufin detection reagent fluorescence interference, cell-free; inhibition of signal, % at 51.2 µM; 750 tested, under 10 active; AID 623980
WT IDH1 inh = wild-type IDH1 (human) inhibition counterscreen; WT IDH1 enzyme, NADPH diaphorase/resazurin fluorescence; AID 623995; actives 9% (n = 750); Potency, µM (highest dose often 115 µM), most hits filed as inhibitors; shares compounds with mIDH1 inhibitor; further: nearly all actives have a fitted effect of over 55% in size
mIDH1 confirm = inhibits human mutant IDH1 enzyme in cherrypick confirmation; Potency, µM (top dose mostly 76.6 µM), usual class: inhibitors; IDH1 R132H enzyme, NADPH diaphorase/resazurin fluorescence; shares compounds with mIDH1 inhibitor; actives 83% (n = 750); further: nearly all actives have a fitted effect of over 50% in size
Each line names hits and unclear results; the compound was inactive in the other large screens (follow-up assays come after a bar, where shown). The call rests on the fitted dose curve; in most records, active means well fitted curve in the direction sought with a large enough effect; inconclusive means small, poorly fitted or top-dose-only effect, or another doubt; inactive means no such curve, though single readings can be large; an effect the other way counts as inactive or inconclusive.

Cc1cc(NC(=O)CCC(=O)N(c2ccccc2F)C(C(=O)NC2CCCC2)c2ccccc2)no1 (stereo unspecified)	mIDH1 inhibitor inconclusive | Resorufin autofl inactive | WT IDH1 inh inactive | mIDH1 confirm 25.1µM
c1cn2cc(-c3ccc4c(c3)OCO4)nc2s1	mIDH1 inhibitor 23.3µM, RGS4 inh inconclusive | Resorufin autofl inactive | WT IDH1 inh inactive | mIDH1 confirm 50.1µM
COc1ccc(N(CN2C(=O)C3CCCCC3C2=O)C(=O)c2ccco2)cc1 (stereo unspecified)	none
Cc1ccc(Nc2nc(CSc3n[nH]c(N)n3)cs2)cc1	none
COc1cc(-c2nc3c(c(C)nn3-c3ccccc3)c3cc(OC)c(OC)cc23)ccc1O	mIDH1 inhibitor inconclusive | Resorufin autofl inactive | WT IDH1 inh inactive | mIDH1 confirm 10µM
CCn1c2ccccc2c2c3ncc4cccn4c3ccc21	mIDH1 inhibitor inconclusive | Resorufin autofl inactive | WT IDH1 inh 45µM | mIDH1 confirm 14µM
CN1CCC(OC(c2ccccc2)c2ccc(Cl)cc2)C1 (stereo unspecified)	none (no result: Eya2 inh)
CCNC(=O)C1CC(=O)N(Cc2ccc(F)cc2)C(=Nc2ccc(OC)cc2)S1 (stereo unspecified)	none
Cc1cc(NC(=O)CCCC(=O)N(c2ccccc2)C(C(=O)NC2CCCCC2)c2cccs2)no1 (stereo unspecified)	mIDH1 inhibitor inconclusive | Resorufin autofl inactive | WT IDH1 inh inactive | mIDH1 confirm 20µM
CCCc1cc(N2CCN(C(=O)c3ccco3)CC2)n2c(nc3ccccc32)c1C#N	mIDH1 inhibitor inconclusive | Resorufin autofl inactive | WT IDH1 inh inconclusive | mIDH1 confirm 39.8µM
CN(C)c1ncnc2c1ncn2C1CCCO1 (stereo unspecified)	none (no result: Eya2 inh)
Cc1ccc(Sc2ccc(NC(=O)CCl)cc2)c(C)c1	TrxR1 inh inconclusive, mIDH1 inhibitor 52.1µM | Resorufin autofl inactive | WT IDH1 inh inconclusive | mIDH1 confirm 44.7µM
O=C(CCl)N1CCN(S(=O)(=O)c2ccc3c(c2)CCC3)CC1	TrxR1 inh inconclusive, mIDH1 inhibitor 46µM | Resorufin autofl inactive | WT IDH1 inh inactive | mIDH1 confirm 28µM
CCOC(=O)Nc1ccc2c(COC(=O)CNS(=O)(=O)c3ccc(NC(C)=O)cc3)cc(=O)oc2c1	none
CCOC(=O)C1=C(O)/C(=C/c2ccc(OCC(=O)O)c(OCC)c2)SC1=Nc1ccc(OC)cc1	mIDH1 inhibitor 46.5µM, RGS4 inh inconclusive | Resorufin autofl inactive | WT IDH1 inh 50.1µM | mIDH1 confirm inconclusive
Cc1ccccc1/C=C/C(=O)c1ccc([N+](=O)[O-])o1	TrxR1 inh 3.5µM, mIDH1 inhibitor inconclusive, RGS4 inh inconclusive | Resorufin autofl inactive | WT IDH1 inh 40µM | mIDH1 confirm inconclusive
COc1ccc(CN(C(=O)c2ccco2)c2ccc(Br)cc2)cc1OC	none
Cc1cccc(/C=C/C(=O)c2ccc([N+](=O)[O-])o2)c1	TrxR1 inh 1.3µM, mIDH1 inhibitor 4.5µM, RGS4 inh inconclusive | Resorufin autofl inactive | WT IDH1 inh 22µM | mIDH1 confirm 2µM
COc1cccc(C2c3c(-c4ccccc4O)n[nH]c3C(=O)N2CCc2ccc(OC)c(OC)c2)c1 (stereo unspecified)	mIDH1 inhibitor inconclusive (no result: Eya2 inh) | Resorufin autofl inactive | WT IDH1 inh inactive | mIDH1 confirm 25µM
O=C(Nc1ccc(O)cc1C(=O)O)c1ccc2c(c1)C(=O)N(Cc1ccco1)C2=O	none
CCOc1ccc(-n2nnnc2SCC(=O)Nc2ccc(NC(C)=O)cc2)cc1	none
Cc1cc(NC(=O)CCC(=O)N(c2ccccc2)C(C(=O)NC2CCCC2)c2ccccc2F)no1 (stereo unspecified)	Eya2 inh inconclusive, mIDH1 inhibitor inconclusive | Resorufin autofl inactive | WT IDH1 inh inactive | mIDH1 confirm 22.4µM
O=C1c2[nH]nc(-c3ccccc3O)c2C(c2cccc(Cl)c2)N1CC1CCCO1 (stereo unspecified)	mIDH1 inhibitor inconclusive, RGS4 inh inconclusive | Resorufin autofl inactive | WT IDH1 inh inactive | mIDH1 confirm 40µM
Brc1ccc(-c2nc3ncccn3c2Nc2ccc3c(c2)OCCO3)o1	none
CCCC(NC(=O)CCc1c(C)c2cc3c4c(oc3c(C)c2oc1=O)CCCC4)C(=O)O (stereo unspecified)	mIDH1 inhibitor 41.4µM | Resorufin autofl inactive | WT IDH1 inh inactive | mIDH1 confirm 28.2µM
Cc1ccc(-c2cc(C(F)F)n3ncc(C(=O)N4CCCCC4c4cccnc4)c3n2)cc1 (stereo unspecified)	mIDH1 inhibitor inconclusive | Resorufin autofl inactive | WT IDH1 inh inactive | mIDH1 confirm 35µM
COc1ccc(-c2cc(-c3nnc(COC(=O)c4ccc(O)cc4)o3)c3ccccc3n2)cc1OC	mIDH1 inhibitor inconclusive | Resorufin autofl inactive | WT IDH1 inh inactive | mIDH1 confirm inconclusive
CC(C)(C)c1ccc(S(=O)(=O)Nc2ccc(Cc3ccncc3)cc2)cc1	mIDH1 inhibitor inconclusive | Resorufin autofl inactive | WT IDH1 inh inactive | mIDH1 confirm 20µM
CCOC(=O)C1(Cc2cccc(OC)c2)CCCN(C(=O)c2cc(CC(C)C)[nH]n2)C1 (stereo unspecified)	none
Cc1noc(/C=C/c2ccco2)c1S(=O)(=O)N1CCC(C(=O)NC(C)c2ccccc2)CC1 (stereo unspecified)	TrxR1 inh inconclusive
COC(=O)c1ccc(OC(=O)c2ccccn2)cc1	none
Oc1ccc(/C=C/c2cnccn2)cc1	none
O=C(COC(=O)c1ccccc1Cl)NCc1ccco1	none
Cc1ccc(C)c(N(C)C(=O)c2cc3c(=O)[nH]c4ccc(C)cc4c3s2)c1	mIDH1 inhibitor 21µM | Resorufin autofl inactive | WT IDH1 inh inconclusive | mIDH1 confirm 11µM
CC(C)=CCc1c2c(c3occ(-c4ccc(O)c(O)c4)c(=O)c3c1O)C=CC(C)(C)O2	mIDH1 inhibitor 52µM (no result: Eya2 inh) | Resorufin autofl inactive | WT IDH1 inh inactive | mIDH1 confirm 45µM
Cc1cc(O)c(C(C)C)cc1C1(c2cc(C(C)C)c(O)cc2C)OC(=O)c2ccccc21	mIDH1 inhibitor 16µM | Resorufin autofl inactive | WT IDH1 inh inactive | mIDH1 confirm 16µM
